Screening data: PubChem BioAssay, National Center for Advancing Translational Sciences (NCATS)
This is a sample that favours compounds with a hit; in the whole collection about 21% have one here.
TDP1 cell noCPT = qHTS for Inhibitors of human tyrosyl-DNA phosphodiesterase 1 (TDP1): qHTS in cells in absence of CPT | DT40 Tdp1-/- hTDP1 cells, no CPT, ATP luminescence, 48 h | Potency, µM (doses to about 46.2 µM), actives largely listed as inhibitors | 420,000 tested, 15% active; further: nearly all actives have a fitted effect of over 55% in size
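Camptothecin absent (DMSO only). Human TDP1-complemented DT40 knockout cells, 400 cells/well, 37 °C for minimum 48 hr; ATP measured via CellTiter-Glo, 30 min dark incubation, luminescence.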
DRD3 agonist = qHTS of D3 Dopamine Receptor Agonist: qHTS | D3R DiscoveRx beta-arrestin cells, luminescence, 90 min | max activation, % | 410,000 tested, 0.58% active; in the data active means max activation above about 30%
Target sequence (P35462 whole entry, looked up): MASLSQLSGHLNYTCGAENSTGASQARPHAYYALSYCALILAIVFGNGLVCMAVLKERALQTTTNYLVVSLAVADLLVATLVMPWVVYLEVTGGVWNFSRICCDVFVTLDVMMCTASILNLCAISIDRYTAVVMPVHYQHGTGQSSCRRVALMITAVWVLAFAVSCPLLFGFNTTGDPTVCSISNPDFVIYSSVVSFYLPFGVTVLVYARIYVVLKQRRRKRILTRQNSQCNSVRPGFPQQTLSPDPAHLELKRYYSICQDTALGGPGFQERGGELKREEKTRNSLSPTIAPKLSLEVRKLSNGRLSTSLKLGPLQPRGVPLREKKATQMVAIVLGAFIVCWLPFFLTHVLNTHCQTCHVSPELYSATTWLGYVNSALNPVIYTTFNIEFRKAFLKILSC
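Cells at 1500/well, incubated overnight, then treated with pinned compounds (dopamine as control) for 90 min at 37 degrees C. DiscoveRx reagent added for 30 - 60 minutes at room temperature; luminescence read.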
TDP1 cell CPT = qHTS for Inhibitors of human tyrosyl-DNA phosphodiesterase 1 (TDP1): qHTS in cells in presence of CPT; 420,000 tested, 12% active; chicken DT40 Tdp1-/-;hTDP1 cells + 20 nM CPT, ATP luminescence, 48 h; AID 686979, 2013; Potency, µM (titrated, usually from 46.2 µM), hits mostly inhibitors; further: nearly all actives have a fitted effect of over 55% in size
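Chicken DT40 Tdp1-/- cells stably complemented with human TDP1 were seeded at 400 cells/well in medium containing 20 nM camptothecin, exposed to pin-transferred compounds, and grown at 37 °C for at least 48 hr. Viability was read as ATP luminescence.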
IL1B secr inh = qHTS for Inhibitors of Inflammasome Signaling: IL-1-beta AlphaLISA Primary Screen | THP-1 LPS/ATP IL-1B secretion, AlphaLISA, 16 h; active compounds read low | AID 743279, 2014 | activity change, % at 57.5 µM | 360,000 tested, 4.7% active; in the data active means activity change below about -50%; inconclusive means mostly about -30% to -49%
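Secreted IL-1B measured by AlphaLISA bead assay after 16 h compound exposure of THP-1 cells; compounds (final up to 57.5 uM) added 1 h before LPS (250 ng/mL) and ATP (1.25 mM) stimulation; lower signal means less secretion.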
D3 antag = qHTS of D3 Dopamine Receptor Antagonist: qHTS. D(3) dopamine receptor (Homo sapiens), P35462. D3R cells, DiscoveRx beta-arrestin luminescence, antagonist mode; active compounds read low. max response, negative = inhibition, %. 360,000 tested, 2.5% active; in the data active means max response below about -50%; inconclusive means no clear call, values can overlap the other calls
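Cells plated overnight at 1500 cells/well, then exposed to library compounds with dopamine controls for 90 minutes at 37 degrees C. DiscoveRx reagent added for 30–60 minutes at room temperature; luminescence read, quantitative HTS format.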
ClpP mod = qHTS Assay for Activators of ClpP; ATP-dependent Clp protease proteolytic subunit (Bacillus subtilis (strain 168)), P80244; purified B. subtilis ClpP, FRET peptide cleavage, 20 min; Potency, µM (highest dose often 57.5 µM); 340,000 tested, 1.9% active; AID 651965, 2013; active means well fitted falling curve with a large enough effect; inconclusive means small, poorly fitted or top-dose-only effect; inactive means no such curve, though single readings can be large or run the other way; further: the source files actives as falling curves though it sought activators and does not explain the sign; nearly all actives have a fitted effect of over 65% in size
Target sequence (P80244 whole entry, looked up): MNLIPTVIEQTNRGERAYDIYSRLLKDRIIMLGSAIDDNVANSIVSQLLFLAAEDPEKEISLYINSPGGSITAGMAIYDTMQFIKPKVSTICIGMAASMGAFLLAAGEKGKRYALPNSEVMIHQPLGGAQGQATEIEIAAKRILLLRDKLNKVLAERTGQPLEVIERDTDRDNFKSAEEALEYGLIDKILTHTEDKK
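Buffer: 100 mM Tris/HCl pH8, 100 mM KCl, 0.05% low protease BSA, 2.5% glycerol, 0.01% Tween-20. ClpP 10 microg/mL final; 20 min RT; delta FRET normalized to ADEP and DMSO controls.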
A number is an active result; i = inactive; ? = inconclusive; nt = no result shown; [ ] = dose if it differs, or a comment. Unless noted, the call rests on the fitted dose curve; in most records, active means well fitted inhibition curve with a large enough effect; inconclusive means small, poorly fitted or top-dose-only effect; inactive means flat fitted curve, though single readings scatter.

SMILES | TDP1 cell noCPT | DRD3 agonist | TDP1 cell CPT | IL1B secr inh | D3 antag | ClpP mod
Cc1cccc(N2CCN(C(=O)C3CCN(S(=O)(=O)c4cccc5nsnc45)CC3)CC2C)c1 (centres undefined) | 20.6µM | i | 23.1µM | i | i | i
CC(=O)Nc1cccc(/C(C)=N/NC(N)=S)c1 | i | i | i | i | i | nt
Cc1cccc(NCCC(=O)c2ccc(Br)cc2)c1 | 23µM | i | 23µM | i | i | i
CC(CCc1ccccc1)NC(=O)C1CCCN(C(=O)c2cc3sccc3n2C)C1 (centres undefined) | 14.6µM | i | 18.4µM | i | i | i
CC(C)(C)Nc1nc(Cl)nc(Nc2ccccc2)n1 | ? | i | ? | -65.2 | i | i
COc1ccc(CNC(=O)c2ccc3c(c2)N=C(C)c2c(C)ccc(C)c2S3)cc1 | nt | i | nt | nt | nt | i
Cn1c(CCNC(=O)c2cc(COc3ccc(F)c(F)c3)on2)nc2ccccc21 | ? | i | ? | i | i | nt
N#Cc1ccccc1NC(=O)CSc1nc(-c2ccccc2)cc(C(F)(F)F)c1C#N | i | i | i | nt | nt | i
O=[N+]([O-])c1cccc(-c2ccc(CN3CCN(c4ccccc4)CC3)o2)c1 | ? | i | ? | i | ? | i
C/C(=N\NC1=NCCN1)c1ccc(Cl)cc1 | i | i | i | i | i | nt
Cc1ccc(CCNC(=O)c2ccc(CSCc3ccccc3Cl)o2)cc1 | ? | i | ? | nt | nt | i
COc1ccc(NC(=O)CN(C)C(=O)c2ccc(S(=O)(=O)Nc3ccccc3F)cc2)cc1 | i | i | i | i | i | i
CN1CCN([C@@H]2CS(=O)(=O)N[C@H]2COCc2ccccc2)CC1 | i | i | i | i | i | i
COc1cc(/C=N/NC(=O)c2cc(-c3cccc(Br)c3)nc3ccccc23)cc(OC)c1O | ? | 31.7 | 20.6µM | i | i | i
COc1ccc(/C=C2/N=C3CCCCCN3C2=O)cc1OC | 29µM | i | ? | i | i | i
CCN1CCCC1CNS(=O)(=O)c1c(C)cc(C)cc1C (centres undefined) | i | i | i | i | -99.6 | i
CCOC(=O)C1CCCN(c2c(NCCc3ccc(Cl)cc3)c(=O)c2=O)C1 (centres undefined) | i | i | i | i | i | i
CCOC(=O)COc1ccc(CC)cc1C(=O)c1ccn2nc(-c3ccccc3)cc2n1 | 23µM | i | 15µM | nt | nt | i
CS(=O)(=O)Nc1cccc(NC(=O)C2Cc3c(-c4ccccc4)ccnc3O2)c1 (centres undefined) | 7.3µM | i | 10µM | i | i | i
N#Cc1ccccc1CSC1=NCCS1 | i | i | i | -89 | i | nt
CC(=O)Nc1cccc(NC(=O)c2ccccc2OCc2c(C)noc2C)c1 | ? | i | i | i | i | i
c1cncc(-c2cncnc2-n2ccnc2)c1 | i | nt | i | nt | nt | nt
CCCCn1cnc2c(SCc3ccccc3Cl)nc(N)nc21 | ? | i | i | -87 | i | nt
CNC(=O)c1cc(C(=O)c2c(Cl)cccc2Cl)c[nH]1 | i | i | i | i | i | nt
COc1ccc(-c2nnc3sc(-c4ccco4)nn23)cc1OC | i | i | i | i | i | i
SMILES | TDP1 cell noCPT | DRD3 agonist | TDP1 cell CPT | IL1B secr inh | D3 antag | ClpP mod
COc1ccc(Cl)cc1NC(=O)c1ccc2c(SCC(=O)O)c3c(nc2c1)CCCC3 | i | i | i | ? | i | i
O=C(NO)c1ccc(C(=O)N(C2CCCCC2)C2CCCCC2)cc1 | 21µM | i | 16µM | i | i | i
Cc1c(Cl)cccc1Nc1nn2c(=O)c3ccc(C(=O)NCCC4=CCCCC4)cc3nc2s1 | 4.6µM | i | ? | nt | nt | i
Cc1cccc(NC(=O)CSCC(=O)Nc2cc(Cl)ccc2N2CCOCC2)c1 | ? | i | ? | i | i | i
O=C(Nc1ccc(S(=O)(=O)N2CCCC2)cc1)c1ccc(OCC2CCCO2)cc1 (centres undefined) | i | i | i | i | i | i
CCC1CCCCN1S(=O)(=O)c1ccc(NC(=O)c2cccnc2)cc1 (centres undefined) | ? | i | i | i | i | i
O=c1oc(-c2ccccc2)nc2sc3c(c12)CCC3 | i | i | i | i | i | i
Cc1cc(NC(=O)CSc2nc3ccccc3cc2C#N)no1 | i | i | i | i | i | nt
CC1(C)Cc2c(c(-c3ccco3)nc3sc4c(NCCN5CCOCC5)ncnc4c23)CO1 | 21µM | i | 8.2µM | -181 | i | nt
COc1cccc(-c2nnc(SCC(=O)N3CCCc4ccccc43)o2)c1 | i | i | i | i | -52 | i
O=C(CSc1nc(C2CC2)nc2ccccc12)Nc1ccccc1Cl | i | i | i | i | i | nt
CCc1ccc(-c2nc(CN3CCC(C(=O)NCCc4ccc(Cl)cc4)CC3)c(C)o2)cc1 | ? | i | i | nt | nt | i
CCOc1ccccc1C(=O)NC(C(=O)NCc1ccccc1OC)C(C)C (centres undefined) | 16µM | i | ? | i | i | i
CCc1ccc(CNC(=O)C2CCN(c3nnc(-n4c(C)ccc4C)s3)CC2)cc1 | 8.2µM | i | ? | nt | nt | i
COc1cc2c(cc1OC)CN(C(=S)Nc1cccc(Cl)c1C)CC2 | i | i | ? | i | i | 32µM
COc1ccc(NC(=O)N(CCC(C)C)C(C)c2ccccn2)c(OC)c1 (centres undefined) | ? | i | 23µM | i | -53 | i
O=C(COCc1cc(-c2ccco2)on1)Nc1cccc(Cl)c1Cl | i | i | ? | nt | nt | i
N#Cc1ccc(-c2ccc(OCC(O)CN3CCCCC3)cc2)cc1 (centres undefined) | ? | i | 23µM | ? | i | nt
CCOC(=O)C1CCN(c2nc(-c3ccc(Br)cc3)nc3ccccc23)CC1 | 4.1µM | i | 5.8µM | i | i | i
